# Test results published in PubChem BioAssay AID687009 (National Center for Advancing Translational Sciences (NCATS), 2013).
# Results filed as inconclusive are left out. Values without a mark were called inactive. Calls of active or inactive are those of the source. Calls come from the whole dose curve; as a rule, active = well fitted curve in the direction sought with a large enough effect; inconclusive = small, poorly fitted or top-dose-only effect, or another doubt; inactive = no such curve, though single readings can be large or run the other way.
# Biological target: Lysine-specific histone demethylase 1A (Homo sapiens) (UniProt O60341)
# Test: qHTS Assay for Inhibitors of Human Jumonji Domain Containing 2E (JMJD2E): Counterscreen with LSD1
# Conditions: Amplex Red/HRP fluorescence; series mostly up to 57.1 µM; activity, negative = inhibition: at the top concentration
# From the text: The fine interplay among methylation states of several lysine residues on the tails of histone proteins is a major determinant of the transcriptional state of the associated DNA coding regions and is commonly referred to as the histone code. Histone lysine demethylases catalyze the removal of methyl groups from methylated lysine sidechains on histones H3 and H4, thus antagonizing the reactions catalyzed by histone lysine methyltransferases. […] In search for novel inhibitors of JMJD2E demethylase, a member of the largest set of histone demethylases belonging to the Fe(II) and 2-oxoglutarate oxygenase (2OG) superfamily, we performed a quantitative high-throughput screen (Inglese 2006) by using an assay which utilizes a trimethylated peptide substrate corresponding to a fragment of histone H3 (sequence ARKme3STGGK) with detection of the formaldehyde co-product in real time by a formaldehyde dehydrogenase (FDH) coupled reaction. FDH catalyzes oxidation of formaldehyde to formic acid with the concomitant reduction of the non-fluorescent beta-nicotinamide adenine dinucleotide hydrate (NAD+) cofactor to the fluorescent NADH co-product. Compounds that were validated hits were screened against the histone LSD1 histone demethylase. […] NIH Chemical Genomics Center [NCGC] NIH Molecular Libraries Probe Centers Network [MLPCN] MLPCN Grant: MH084681 Assay Submitter (PI): Udo Oppermann, Structural Genomics Consortium, University of Oxford
# The assay was performed in a buffer containing 10 mM HEPES, Na pH 7.5, 5 mM MgCl2, 50 mM KCl, 0.01% Nonidet P-40, and 0.1% BSA. LSD1 was sourced from BPS Bioscience (Cat. No. 50100, San Diego, CA) and the substrate peptide was synthesized and purified by Tufts University Core Facilities (Boston, MA). Reagents (3 microL) containing either buffer-only (inhibited control) or LSD1 (120 nM) were dispensed into a 1,536-well Aurora black solid bottom cycloolefin plate (see Table 1 for protocol steps). Compounds (23 nL) were transferred via Kalypsys pintool equipped with a 1,536-pin array. The plate was incubated for 10 min at room temperature, followed by the addition of 1 microL 4 X substrate (10 mM HEPES, pH 7.5, 8 U/mL HRP, 800 µM Amplex Red, and 200 microM H3K4Me2 peptide [Sequence H-ARTXQTARKSTGGKAPRKQLA-NH2, where X = Nepsilon,Nepsilon-dimethyl-L-lysine]) to start the reaction. The plate was then centrifuged at 1,000 rpm for 15 seconds, and the fluorescence intensity was recorded on a ViewLux High-throughput CCD imager (Perkin-Elmer) using standard TAMRA optics (525 nm excitation and 598 nm emission). The plate was then incubated for 30 min at room temperature, and a second read on the ViewLux was performed. The fluorescence intensity difference over the 30 min was used to calculate the respective reaction rate for each well.
SMILES,"activity, negative = inhibition",Potency
O=C(O)c1ccc(O)c2ncc(-c3cccc(N4CCOCC4)c3)cc12,-17.8%,
NC(=O)c1ccnc2c(O)cccc12,-17.5%,
O=C(O)c1ccc(O)c2ncc(C3CCNCC3)cc12,-15%,
O=C(O)c1ccc(O)c2ncccc12,-17%,
CN(C)CCCNC(=O)c1ccc(-c2cnc3c(O)ccc(C(=O)O)c3c2)cc1,-17.5%,
O=C(O)c1ccc(O)c2ncc(-c3ccc(N4CCOCC4)cc3)cc12,-20.2%,
O=C(O)c1ccnc2c(O)cccc12,-19%,
CN1CCN(C(=O)c2ccc(-c3cnc4c(O)ccc(C(=O)O)c4c3)cc2)CC1,-15.6%,
O=C(O)c1ccc(O)c2ncc(-c3ccc(C(=O)N4CCNCC4)cc3)cc12,-16.8%,
CN(C)CCCN1CCCN(C(=O)c2cccc(-c3cc(O)c4ncccc4c3)c2)C1,,10.8 µM (active)
